This passage reports cytotoxicity call results from the antibiotic and cytotoxicity screens of Wong et al. (2023).

The structures appear in SMILES notation. Among all 39,000 compounds or so, about 1,500 (3.8%) were called active. Shown is part of a subset that was picked to be rich in actives.

The assay concerns HSkMC (human skeletal muscle cells). The assay can be described thus: cytotoxicity call (relative viability < 0.9). Conditions: 10 µM.
On to `Cc1noc(C)c1S(=O)(=O)Nc1ccc2c(c1)C(=O)N([C@H](C)CO)C[C@H](C)[C@@H](CN(C)C(=O)NC(C)C)O2`, for which the cytotoxicity call was “inactive”. For `C[C@H](CO)N1C[C@H](C)[C@@H](CN(C)S(C)(=O)=O)Oc2ccc(NC(=O)Nc3ccc(F)cc3)cc2C1=O` the value was “inactive”; for `C[C@H](CO)N1C[C@H](C)[C@H](CN(C)C(=O)c2ccncc2)OCCCC[C@H](C)Oc2ccc(NS(=O)(=O)c3cn(C)cn3)cc2C1=O`, “inactive”.

With `C[C@@H]1CN([C@@H](C)CO)C(=O)Cc2cc(NC(=O)Nc3ccc4c(c3)OCO4)ccc2O[C@H]1CN(C)Cc1ccc(Cl)c(Cl)c1`, the cytotoxicity call was “inactive”.

As to `CO[C@@H]1CN(C)C(=O)c2cc(NC(=O)NC(C)C)ccc2OC[C@H](C)N(Cc2ccc(-c3ccccn3)cc2)C[C@@H]1C`, the cytotoxicity call was “inactive”.

On to `C[C@H]1CCCCO[C@@H](CN(C)Cc2ccc(C(F)(F)F)cc2)[C@@H](C)CN([C@@H](C)CO)C(=O)c2cc(NS(=O)(=O)c3ccc(Cl)cc3)ccc2O1`, for which the cytotoxicity call is “inactive”. With `C[C@@H]1CN([C@H](C)CO)C(=O)c2cc(NC(=O)C3CCCCC3)ccc2O[C@@H](C)CCCCO[C@@H]1CN(C)C(=O)Nc1cccc2ccccc12` the entry was “active”; with `C[C@H](CO)N1C[C@H](C)[C@H](CN(C)CC2CCCCC2)Oc2c(NC(=O)c3nc4ccccc4s3)cccc2C1=O`, “inactive”; with `O=C(C[C@H]1CC[C@H]2[C@@H](COC[C@@H](O)CN2S(=O)(=O)c2ccc(Oc3ccccc3)cc2)O1)NCCN1CCCCC1`, “inactive”. With `C=CCC1C=C(C)CC(C)CC(OC)C2OC(O)(C(=O)C(=O)N3CCCCC3C(=O)OC(C(C)=CC3CCC(O)C(OC)C3)C(C)C(O)CC1=O)C(C)CC2OC` (configuration not stated) the entry was “inactive”. Consider `C[C@H](CO)N1C[C@H](C)[C@H](CN(C)Cc2ccc(Cl)c(Cl)c2)Oc2c(NC(=O)Nc3ccc(C(F)(F)F)cc3)cccc2C1=O`, for which the cytotoxicity call was “inactive”. For `C[C@H](CO)N1C[C@H](C)[C@@H](CN(C)CC2CC2)OCCCC[C@H](C)Oc2ccc(NC(=O)Cc3ccccc3)cc2C1=O` the value was “inactive”; for `O=C(O)c1ccc(CCO)s1`, “inactive”; for `C[C@H](CO)N1C[C@H](C)[C@@H](CN(C)C(=O)Nc2cccc3ccccc23)Oc2c(NC(=O)Nc3ccc(F)cc3)cccc2C1=O`, “inactive”.

Take `C[C@@H]1CN([C@@H](C)CO)C(=O)c2cc(NS(=O)(=O)c3ccccc3)ccc2O[C@@H]1CN(C)Cc1ccc(Cl)c(Cl)c1`: the cytotoxicity call is “active”.

For the compound `C[C@H](CO)N1C[C@H](C)[C@H](CN(C)CC2CCOCC2)Oc2cc(C#Cc3ccccc3F)ccc2S1(=O)=O`, the cytotoxicity call was “inactive”. For `CO/N=[N+](\[O-])NC(C)C` the value was “inactive”. For `C[C@H]1CN([C@@H](C)CO)C(=O)Cc2cc(NC(=O)CCC(F)(F)F)ccc2O[C@H]1CN(C)S(=O)(=O)c1ccccc1` the value was “inactive”; for `C[C@H](CO)N1C[C@H](C)[C@H](CN(C)Cc2ccc(Cl)c(Cl)c2)Oc2ccc(NS(=O)(=O)c3ccc(F)cc3)cc2C1=O`, “inactive”. For `COc1ccc(S(=O)(=O)Nc2cccc3c2O[C@@H](CN(C)Cc2ccc(-c4ccccc4)cc2)[C@H](C)CN([C@@H](C)CO)C3=O)cc1` the value was “inactive”. Consider `COc1ccc(CN(C)C[C@H]2Oc3ccc(NS(=O)(=O)c4cn(C)cn4)cc3CC(=O)N([C@H](C)CO)C[C@@H]2C)cc1`, for which the cytotoxicity call is “inactive”. With `C[C@@H]1CN([C@H](C)CO)C(=O)c2cc(NS(=O)(=O)c3ccc(Cl)cc3)ccc2O[C@@H](C)CCCCO[C@@H]1CN(C)Cc1ccc(C(=O)O)cc1` the entry was “inactive”. For `O=C(O)c1ccoc1` the value was “inactive”. For `C[C@H]1CN([C@@H](C)CO)C(=O)c2cc(NC(=O)Nc3ccccc3)ccc2O[C@H]1CN(C)Cc1ccc(Cl)c(Cl)c1` the value was “active”; for `COCC#Cc1cnc2c(c1)C(=O)N([C@@H](C)CO)C[C@@H](C)[C@@H](CN(C)S(=O)(=O)c1cn(C)cn1)O2`, “inactive”. For the compound `C[C@H]1CN([C@@H](C)CO)C(=O)c2cccc(NC(=O)Nc3ccc(C(F)(F)F)cc3)c2O[C@@H]1CN(C)Cc1ccccc1`, the cytotoxicity call is “active”.

In the case of `CCC(=O)N[C@@H]1CC[C@H](CC(=O)OC)O[C@@H]1CO`, the cytotoxicity call was “inactive”. For `CSCC[C@H](NC(=O)[C@@H](N)Cc1c[nH]c2ccccc12)C(=O)N[C@@H](CC(=O)O)C(=O)N[C@@H](Cc1ccccc1)C(N)=O` the value was “inactive”; for `Cc1ccc(-c2c[nH]c(=S)[nH]2)cc1`, “inactive”; for `Cc1ccc(S(=O)(=O)N(C)C[C@H]2Oc3ccc(NC(=O)Nc4ccc(C(F)(F)F)cc4)cc3CC(=O)N([C@@H](C)CO)C[C@H]2C)cc1`, “active”. With `C[C@@H]1CN([C@@H](C)CO)S(=O)(=O)c2ccc(C#C[C@@H](C)O)cc2O[C@@H]1CN(C)C(=O)c1ccncc1` the entry was “inactive”.

Regarding `C[C@@H]1CN([C@H](C)CO)C(=O)Cc2cc(NS(=O)(=O)c3ccc(F)cc3)ccc2O[C@@H]1CN(C)Cc1ccncc1`, the cytotoxicity call is “inactive”. Turning to `C[C@H]1CCCCO[C@@H](CN(C)Cc2ccccc2)[C@@H](C)CN([C@@H](C)CO)C(=O)c2cc(NC(=O)Nc3ccc(C(F)(F)F)cc3)ccc2O1`, the cytotoxicity call was “active”.

In the case of `C[C@@H]1CN([C@@H](C)CO)C(=O)c2cc(NC(=O)Nc3ccccc3)ccc2O[C@@H]1CN(C)Cc1ccc(Cl)c(Cl)c1`, the cytotoxicity call was “active”. With `Cc1noc(C)c1S(=O)(=O)Nc1ccc2c(c1)CC(=O)N([C@H](C)CO)C[C@H](C)[C@@H](CN(C)S(=O)(=O)c1cccs1)O2` the entry was “inactive”. As to `C[C@H]1CCCCO[C@H](CN(C)Cc2ccncc2)[C@@H](C)CN([C@@H](C)CO)C(=O)c2cc(NC(=O)c3ccccc3)ccc2O1`, the cytotoxicity call was “inactive”.

Consider `COc1ccc(CN(C)C[C@H]2Oc3ccc(NC(=O)Nc4cccc5ccccc45)cc3CC(=O)N([C@H](C)CO)C[C@H]2C)cc1`, for which the cytotoxicity call was “active”. For `CN1C(=O)NC2(CCNCC2)C1=O` the value was “inactive”. For `Cc1ccc(S(=O)(=O)Nc2ccc3c(c2)C(=O)N([C@@H](C)CO)C[C@H](C)[C@@H](CN(C)C(=O)Nc2cccc4ccccc24)OCCCC[C@@H](C)O3)cc1` the value was “inactive”; for `C[C@@H]1CN([C@@H](C)CO)C(=O)c2cccc(NS(=O)(=O)c3cn(C)cn3)c2O[C@@H]1CN(C)S(=O)(=O)c1ccc(Cl)cc1`, “inactive”. As for `CO[C@H]1C[C@H](O[C@@H]2/C(C)=C/C[C@@H]3C[C@@H](C[C@]4(CC[C@H](C)[C@@H](C5CCCCC5)O4)O3)OC(=O)[C@@H]3C=C(C)/C(=N/O)[C@H]4OC/C(=C\C=C\[C@@H]2C)[C@]43O)O[C@@H](C)[C@@H]1O`, the cytotoxicity call was “active”. For `C[C@H]1CN([C@@H](C)CO)C(=O)c2cccc(NC(=O)NC3CCCCC3)c2O[C@@H]1CN(C)C(=O)Nc1ccc(C(F)(F)F)cc1` the value was “inactive”.
